Results on eight compounds are retold here after PubChem BioAssay (NCATS).

SMILES strings stand for the structures. Records with an inconclusive call do not appear. Active and inactive are the calls of the source. Unless noted, the call rests on the fitted dose curve; in most records, active means well fitted curve in the direction sought with a large enough effect; inconclusive means small, poorly fitted or top-dose-only effect, or another doubt; inactive means no such curve, though single readings can be large; an effect the other way counts as inactive or inconclusive.

For experiment [1], the target named is Cytochrome P450 3A4 (Homo sapiens) (UniProt P08684). The experiment can be described thus: qHTS Assay for Inhibitors and Substrates of Cytochrome P450 3A4 (AID 884). Further: on the % scale 0 is the no-effect control and ±100 the full control effect; nearly all actives have a fitted effect of over 50% in size. The procedure, abridged: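 20 nM human CYP3A4 with 25 uM Luciferin-PPXE (at KM) in 200 mM KPO4, preincubated 10 min with compound; NADPH regeneration started a 60 min RT reaction. Luciferin detected by luminescence, normalized to 57 uM ketoconazole as full inhibition.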
For orientation: In qHTS, concentration-response curves come from the screen itself.

A short description of experiment [2]: Confirmation and Secondary Assay for Modulators of Hemoglobin Beta Chain Splicing at IVS2 654 locus (AID 910).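 Further: HeLa cells stably carrying EGFP split by mutant beta-globin IVS2-654 intron; per-well total GFP intensity by laser scanning cytometry after 2-day treatment; % of control where 0% means no effect.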 In short, it runs like this: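 Readout: per-well total peak green fluorescence (488 nm ex, 500–520 nm em) from objects 5–250 µm, reflecting correct splicing of an EGFP-654 reporter. Compounds were applied for 2 days at 37 °C to overnight-plated HeLa EGFP-654 cells; controls were DMSO and 500 nM IVS2-654 PNA.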

The nature of experiment [3]: Confirmation and Secondary Assay for Modulators of Hemoglobin Beta Chain Splicing at IVS2 705 locus (AID 930).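 Further: HeLa cells stably expressing the EGFP-705 splicing reporter; GFP fluorescence per well restored by corrected splicing of the IVS2-705 intron in EGFP; % of control where 0% means no effect.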 In short, it runs like this:
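HeLa EGFP-705 reporter; 500 cells/well, o/n 37C 5% CO2; cpd 2 d; 488 ex/500-520 em laser scan; total peak GFP intensity/well. Ref: 500 nM […] antisense PNA.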

The nature of experiment [4]: qHTS Assay for Lipid Storage Modulators (AID 1519; calls by dose curve). The following applies: Drosophila S3 cells, BODIPY lipid droplet/cell ratio, laser cytometry, cells loaded with oleic acid. The procedure, abridged: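 Cells seeded at 5,000 per well were treated with compounds over a concentration series and loaded with oleic acid (400 uM, as added). Lipid droplet fluorescence (488 nm excitation, 500-530 nm channel) was read by laser-scanning cytometry and normalized to 20 uM Triacsin C.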

For experiment [5], the target named is Ubiquitin carboxyl-terminal hydrolase 1 (Homo sapiens) (UniProt O94782). The experiment can be described thus: Inhibitors of USP1/UAF1: Pilot qHTS (AID 504865). Further: nearly all actives have a fitted effect of over 35% in size. Further: potency means the concentration at half of the fitted maximal effect. The procedure, abridged:
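In 50mM HEPES pH 7.8 containing 0.5mM EDTA, 1mM TCEP, 0.1 mg/ml BSA and 0.01% Tween-20, 1nM USP1/UAF1 is exposed to compound for 15 min, then Ub-Rho (150nM final) is added and fluorescence is read over time.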

Another experiment addresses Furin (Homo sapiens) (UniProt P09958). As to the kind of experiment: Furin counterscreen qHTS for Zika virus inhibitors (AID 1347149). Further: nearly all actives have a fitted effect of over 70% in size. Further: potency means the concentration at half of the fitted maximal effect.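 On activity change, negative = inhibition: purified recombinant full-length human furin enzyme at 5 nM; fluorescence gain from furin cutting a BOC-RVRR-AMC peptide substrate over 15 min; top concentration of the series differs between compounds; plate controls were no-inhibitor control for no effect and no-enzyme control for full effect.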 The procedure, abridged:
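Fluorogenic cleavage of BOC-RVRR-AMC (2 microM final, Km ~15 µM) was monitored (ex 340, em 450 nm) at 37C after 15 min RT preincubation of 5 nM furin with compounds in HEPES pH 7.0 buffer with CaCl2 and Triton X-100. Percent inhibition was fitted to a 4-parameter Hill curve.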

Experiment [6] has as its system Zika virus NS2B-NS3 protease (unlinked). The experiment can be described thus: Optimization of GU AMC qHTS for Zika virus inhibitors: Unlinked NS2B-NS3 protease assay (AID 1347151).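 Further: 0% = no-inhibitor control and -100% = no-enzyme control; nearly all actives have a fitted effect of over 80% in size.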 In short, it runs like this: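 Unlinked protease (25 nM final); buffer 10 mM Tris-HCl pH 8.0 + 0.01% Tween 20; AMC substrate; 15 min RT, dark; Δfluorescence normalized to no-inhibitor/no-enzyme controls; 4-parameter Hill fit.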

A short description of experiment [7]: Vero cells viability qHTS for Zika virus inhibitors (AID 1347167). Further: on the % scale 0 is the no-effect control and ±100 the full control effect. The procedure, abridged:
(§1)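 Compounds were tested in concentration series on cells grown in DMEM containing 4% FBS. After 24 to 48 hours, cellular ATP was measured by luminescence with CellTiter Glo.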

The nature of experiment [8]: Tertiary RLuc qRT-PCR qHTS assay for Zika virus inhibitors (AID 1347169). Further: potency means the concentration at half of the fitted maximal effect; nearly all actives have a fitted effect of over 55% in size. In short, it runs like this: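 Vero, 1,000 cells/well, o/n 37 C; cpd pinned in DMSO; ZIKV-RLuc Cambodian, MOI 1-2, 48-72 h 37 C; live-cell RLuc substrate, lum read at 1-1.5 h.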
Background: In qPCR the cycle at which signal appears reflects the starting amount.

Experiment [9] deals with Zika virus NS2B-NS3 protease (linked construct). As to the kind of experiment: Confirmatory screen NINDS AMC qHTS for Zika virus inhibitors (AID 1347152). Further: nearly all actives have a fitted effect of over 70% in size. Further: potency means the concentration at half of the fitted maximal effect.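 On activity change, negative = inhibition: AMC fluorescence gain from cleaved Bz-Nle-KRR-AMC substrate over 15 min; top concentration of the series differs between compounds; 0% = no-inhibitor control and -100% = no-enzyme control.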 In short, it runs like this: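 Enzyme (1 nM, linked construct) was preincubated with compound for 15 minutes at room temperature in 10 mM Tris-HCl pH 8.0 with 0.01% Tween 20. Bz-Nle-Lys-Arg-Arg-AMC was then added to 10 microM, and AMC fluorescence was recorded immediately and after 15 minutes.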

The test system of experiment [10] is Zika virus NS2B-NS3 protease (unlinked complex). As to the kind of experiment: Confirmatory screen GU AMC qHTS for Zika virus inhibitors (AID 1347153). Further: nearly all actives have a fitted effect of over 70% in size. In short, it runs like this: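 Compounds were preincubated 15 min at room temperature with 25 nM noncovalent NS2B-NS3 protease at pH 8.0; AMC substrate added at 10 microM and 15-min fluorescence gain (340/450 nm) converted to percent inhibition, fitted 4-parameter.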

Experiment [11] has as its target Lysosomal acid glucosylceramidase (Homo sapiens) (UniProt P04062). As to the kind of experiment: Glucocerebrosidase-p2 (AID 348; in the data active means potency below about 10 µM; further: potency means the concentration at half of the fitted maximal effect). To be noted: purified GBA, blue fluorogenic substrate, 40 min. In short, it runs like this:
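Compounds titrated from 0.6 nM upwards against 0.2 nM enzyme in pH 5.9 citric acid/KH2PO4, taurocholate, tween-20; blue fluorogenic substrate 80 uM, 40 min room temperature, stopped and read Ex 365/Em 440 for AC50.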

A short description of experiment [12]: AP1 Signaling Pathway (AID 357; active means well fitted curve in either direction with a large enough effect, not every such curve was filed as active;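 further: ME-180 reporter cells stimulated with EGF at its EC50 level; on the % scale 0 is the no-effect control and ±100 the full control effect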). The following applies: ME-180 (cervical carcinoma) AP-1-bla reporter, EGF-induced, beta-lactamase ratio, 5 h; at 7.69 µM (top of the series). The procedure, abridged:
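Beta-lactamase reporter under AP-1 response element, ME-180 background. Stimulus: EC50 EGF. Compound exposure 5 h, 37 °C. Detection: CCF4, 2.5 h RT, 460/530 nm. Values: AC50 from titration.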

Experiment [13] addresses Glucocorticoid receptor (Homo sapiens) (UniProt P04150). As to the kind of experiment: GR-GFP Redistribution (AID 450;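 active means compounds whose dose series gives a full or clear partial fitted curve of increased nuclear translocation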; further: potency means the concentration at half of the fitted maximal effect). The following applies: U2OS GR-GFP nuclear translocation, laser cytometry, 2 h.
The target is the same in experiment [14]. As to the kind of experiment: GR-EFC Redistribution (AID 451; calls by dose curve; further: potency means the concentration at half of the fitted maximal effect). The following applies: CHO-K1 GR-EFC translocation, beta-gal luminescence, 2 h. The procedure, abridged: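 Translocation of GR-ED fusion to nuclear EA restores b-gal, read by luminescence after 1 h room-temperature detection. Engineered CHO-K1 biosensor cells, 1,000/well, exposed 2 h at 37 C to titrations up to 46 uM final.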

Experiment [15] deals with 3',5'-cyclic-AMP phosphodiesterase 4B (Homo sapiens) (UniProt Q07343). The experiment can be described thus: qHTS Assay for Inhibitors of PDE-IV (AID 607; active means well fitted activation curve with a large enough effect in the main read-out, with a control signal flat, not every such curve was filed as active; further: % of control where 0% means no effect). In short, it runs like this:
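Cell-based read-out of cAMP via a modified cyclic nucleotide-gated channel and membrane potential dye (535/590 nm) in HEK293 cells expressing PDE4 endogenously. Compounds tested up to 22.9 uM final; 100 uM RO 20-1724 reference.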

Experiment [16] relates to Zika virus NS2B-NS3 protease. The experiment can be described thus: Primary screen GU AMC qHTS for Zika virus inhibitors (AID 1347154). Further: potency means the concentration at half of the fitted maximal effect; nearly all actives have a fitted effect of over 70% in size. The procedure, abridged:
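Fluorogenic AMC-substrate cleavage by noncovalent NS2B-NS3 protease complex (25 nM, pH 8.0 Tris buffer with Tween 20) followed for 15 minutes at room temperature (~20% conversion). Percent inhibition from ex340/em450 signal change, fitted by 4-parameter Hill equation.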

The nature of experiment [17]: Confirmatory screen NINDS Rhodamine qHTS for Zika virus inhibitors (AID 1347161). Further: nearly all actives have a fitted effect of over 60% in size. Further: potency means the concentration at half of the fitted maximal effect.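 On activity change, negative = inhibition: purified Zika NS2B-NS3 protease with linked NS2B cofactor domain and Rhodamine110 peptide substrate; plate controls were no-inhibitor control for no effect and no-enzyme control for full effect.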 In short, it runs like this: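 Each compound, titrated, sat 15 min with 25 nM linked protease before 1.5 microM Rhodamine110 substrate went in. Fluorescence gain over the next 15 min, in pH 8.0 Tris with Tween 20, gave Hill-fitted curves.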
A short description of experiment [18]: Primary qHTS for small molecule stabilizers of the endoplasmic reticulum resident proteome: Secreted ER Calcium Modulated Protein (SERCaMP) assay (AID 1508630). Further: on the % scale 0 is the no-effect control and ±100 the full control effect. The procedure, abridged: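 GLuc-SERCaMP-expressing SH-SY5Y cells, pretreated 16 h with compound, are challenged with thapsigargin to empty ER calcium stores; after 4 h, coelenterazine is added directly to the medium and luminescence is imaged.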

Experiment [19] concerns the target Mitogen-activated protein kinase 10 (Mus musculus) (UniProt Q61831). The experiment can be described thus: JNK3 AlphaScreen Assay (AID 530; active means well fitted curve in either direction with a large enough effect, not every such curve was filed as active;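 further: kinase came from lysate of stimulated human HepG2 cells; signal reports phosphorylation of biotinylated GST-cJun 1-79 at Ser73 with 10 µM ATP; on the % scale 0 is the no-effect control and ±100 the full control effect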). In short, it runs like this: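 Room-temperature AlphaScreen kinase assay; pre-activated HepG2 lysate as JNK3 source, biotin-GST-cJun(1-79) substrate, 10 uM ATP, compound 15 min preincubation.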
(In general: Bead proximity is the source of the signal in Alpha formats.)

Experiment [20] addresses DNA dC->dU-editing enzyme APOBEC-3G (Homo sapiens) (UniProt Q9HC16). The experiment can be described thus: qHTS for inhibitors of Vif-A3G interactions: Validation (AID 588379). Further: 0% is about no effect. The procedure, abridged:
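HeLa cells stably expressing Vif and A3G-eYFP, 700 cells/well, incubated overnight at 37 deg C, then exposed to compound overnight at 37 deg C. Inhibition of Vif-mediated degradation read as increased yellow fluorescence (Ex 488/Em 500-530) by laser-scanning cytometry.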

Experiment [21] in a line: HepG2 cells viability qHTS for Zika virus inhibitors (AID 1347168). Further: on the % scale 0 is the no-effect control and ±100 the full control effect. The procedure, abridged:
as §1

Experiment [22] has as its target Rap guanine nucleotide exchange factor 3 (Homo sapiens) (UniProt O95398). As to the kind of experiment: Confirmatory qHTS for antagonist of cAMP-regulated guanine nucleotide exchange factor 3 (EPAC1) (AID 1645880). Further: potency means the concentration at half of the fitted maximal effect; nearly all actives have a fitted effect of over 55% in size. The procedure, abridged:
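Nucleotide exchange uses 100 nM EPAC1, 250 nM RAP1B-BODIPY-GDP and 50 uM GDP, with compounds in a concentration-titration series. After 5 min at room temperature, fluorescence (480 nm ex/540 nm em) is read every 5 min for 30 min. Data are normalized to control ATA and DMSO.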

For experiment [23] the target is unchanged. The experiment can be described thus: Confirmatory qHTS for agonist of cAMP-regulated guanine nucleotide exchange factor 3 (EPAC1) (AID 1645881).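 Further: EPAC1 catalysed release of BODIPY-GDP from Rap1B seen as fluorescence loss; 100% = effect of cAMP agonist control; nearly all actives have a fitted effect of over 75% in size.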
Experiment [24] deals with Rap guanine nucleotide exchange factor 4 (Homo sapiens) (UniProt Q8WZA2). The experiment can be described thus: Confirmatory qHTS for agonist of cAMP-regulated guanine nucleotide exchange factor 4 (EPAC2) (AID 1645884).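 Further: nucleotide exchange releases bodipy-GDP from Rap1 and this lowers its fluorescence; on the % scale 0 is the no-effect control and ±100 the full control effect; nearly all actives have a fitted effect of over 65% in size.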
Experiment [25] shares this target. The experiment can be described thus: Confirmatory qHTS for antagonist of cAMP-regulated guanine nucleotide exchange factor 4 (EPAC2) (AID 1645885). Further: potency means the concentration at half of the fitted maximal effect; nearly all actives have a fitted effect of over 25% in size.

Chain of Furin (Homo sapiens) (P09958 whole entry, looked up): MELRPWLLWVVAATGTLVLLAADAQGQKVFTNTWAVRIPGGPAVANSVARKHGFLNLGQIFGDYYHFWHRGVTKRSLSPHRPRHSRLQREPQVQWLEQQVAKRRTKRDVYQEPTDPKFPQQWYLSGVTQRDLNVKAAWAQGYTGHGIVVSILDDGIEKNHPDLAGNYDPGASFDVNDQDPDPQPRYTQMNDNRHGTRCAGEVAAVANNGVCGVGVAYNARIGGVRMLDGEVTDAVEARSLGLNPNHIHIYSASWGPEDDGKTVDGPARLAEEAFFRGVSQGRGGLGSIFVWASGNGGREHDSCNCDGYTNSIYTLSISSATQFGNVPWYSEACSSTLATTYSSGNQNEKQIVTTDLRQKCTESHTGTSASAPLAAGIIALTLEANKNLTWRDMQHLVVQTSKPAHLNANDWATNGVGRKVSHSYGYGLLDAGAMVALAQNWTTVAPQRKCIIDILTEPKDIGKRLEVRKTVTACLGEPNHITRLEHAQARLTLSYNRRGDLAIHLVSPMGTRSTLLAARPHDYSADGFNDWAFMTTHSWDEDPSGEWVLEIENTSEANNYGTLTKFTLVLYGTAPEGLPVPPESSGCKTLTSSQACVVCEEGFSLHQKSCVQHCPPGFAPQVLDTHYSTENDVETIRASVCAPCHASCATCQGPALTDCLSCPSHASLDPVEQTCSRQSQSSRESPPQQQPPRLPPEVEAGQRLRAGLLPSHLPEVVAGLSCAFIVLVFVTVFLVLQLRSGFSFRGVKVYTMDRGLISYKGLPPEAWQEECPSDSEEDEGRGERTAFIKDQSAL
Chain of Glucocorticoid receptor (Homo sapiens) (P04150 whole entry, looked up, the tested form may be a part): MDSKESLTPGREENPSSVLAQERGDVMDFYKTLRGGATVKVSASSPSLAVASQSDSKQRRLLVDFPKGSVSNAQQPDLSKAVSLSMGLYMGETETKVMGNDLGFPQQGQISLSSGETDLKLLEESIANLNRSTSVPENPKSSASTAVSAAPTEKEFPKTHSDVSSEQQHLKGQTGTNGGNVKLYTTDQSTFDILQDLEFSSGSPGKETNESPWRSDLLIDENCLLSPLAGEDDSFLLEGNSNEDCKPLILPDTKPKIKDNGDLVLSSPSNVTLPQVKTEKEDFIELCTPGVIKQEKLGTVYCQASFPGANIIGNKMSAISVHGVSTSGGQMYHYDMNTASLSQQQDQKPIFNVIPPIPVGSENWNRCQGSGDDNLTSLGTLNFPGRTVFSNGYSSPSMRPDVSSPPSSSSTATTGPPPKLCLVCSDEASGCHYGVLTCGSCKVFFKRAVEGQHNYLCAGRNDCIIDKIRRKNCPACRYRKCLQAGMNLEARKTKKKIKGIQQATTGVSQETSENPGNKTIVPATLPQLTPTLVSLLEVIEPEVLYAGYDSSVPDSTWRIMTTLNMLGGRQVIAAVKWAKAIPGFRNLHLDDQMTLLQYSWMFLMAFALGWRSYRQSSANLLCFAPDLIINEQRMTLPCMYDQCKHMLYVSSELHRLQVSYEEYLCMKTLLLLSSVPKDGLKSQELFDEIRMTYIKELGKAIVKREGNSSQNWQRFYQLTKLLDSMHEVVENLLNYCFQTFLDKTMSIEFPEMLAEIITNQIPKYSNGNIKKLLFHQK
Chain of Rap guanine nucleotide exchange factor 4 (Homo sapiens) (Q8WZA2 whole entry, looked up): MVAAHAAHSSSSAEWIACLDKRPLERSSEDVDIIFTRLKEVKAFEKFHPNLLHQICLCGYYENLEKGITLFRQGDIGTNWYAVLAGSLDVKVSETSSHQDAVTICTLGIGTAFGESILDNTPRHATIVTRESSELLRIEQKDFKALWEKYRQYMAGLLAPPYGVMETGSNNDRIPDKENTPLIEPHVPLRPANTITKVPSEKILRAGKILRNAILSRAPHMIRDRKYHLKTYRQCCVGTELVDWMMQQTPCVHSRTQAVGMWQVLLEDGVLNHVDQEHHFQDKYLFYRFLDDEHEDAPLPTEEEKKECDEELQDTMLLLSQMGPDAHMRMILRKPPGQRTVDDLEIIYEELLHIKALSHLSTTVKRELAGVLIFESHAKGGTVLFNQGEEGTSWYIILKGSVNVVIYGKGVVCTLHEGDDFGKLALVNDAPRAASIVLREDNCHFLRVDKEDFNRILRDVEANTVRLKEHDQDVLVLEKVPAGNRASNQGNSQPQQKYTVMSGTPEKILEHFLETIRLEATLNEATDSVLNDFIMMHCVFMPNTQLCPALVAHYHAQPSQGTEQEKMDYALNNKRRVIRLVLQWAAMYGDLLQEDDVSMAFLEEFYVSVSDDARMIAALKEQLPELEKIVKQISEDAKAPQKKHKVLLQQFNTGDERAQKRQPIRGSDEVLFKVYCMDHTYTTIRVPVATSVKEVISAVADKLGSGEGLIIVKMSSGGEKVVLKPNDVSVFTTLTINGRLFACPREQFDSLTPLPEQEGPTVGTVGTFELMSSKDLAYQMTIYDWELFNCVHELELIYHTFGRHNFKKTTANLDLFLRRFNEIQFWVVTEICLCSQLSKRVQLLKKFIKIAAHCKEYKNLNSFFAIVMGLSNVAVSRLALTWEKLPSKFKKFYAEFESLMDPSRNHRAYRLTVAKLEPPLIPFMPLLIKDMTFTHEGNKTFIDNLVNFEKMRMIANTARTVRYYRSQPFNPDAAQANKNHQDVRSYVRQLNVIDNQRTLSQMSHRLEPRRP
Chain of Ubiquitin carboxyl-terminal hydrolase 1 (Homo sapiens) (O94782 whole entry, looked up): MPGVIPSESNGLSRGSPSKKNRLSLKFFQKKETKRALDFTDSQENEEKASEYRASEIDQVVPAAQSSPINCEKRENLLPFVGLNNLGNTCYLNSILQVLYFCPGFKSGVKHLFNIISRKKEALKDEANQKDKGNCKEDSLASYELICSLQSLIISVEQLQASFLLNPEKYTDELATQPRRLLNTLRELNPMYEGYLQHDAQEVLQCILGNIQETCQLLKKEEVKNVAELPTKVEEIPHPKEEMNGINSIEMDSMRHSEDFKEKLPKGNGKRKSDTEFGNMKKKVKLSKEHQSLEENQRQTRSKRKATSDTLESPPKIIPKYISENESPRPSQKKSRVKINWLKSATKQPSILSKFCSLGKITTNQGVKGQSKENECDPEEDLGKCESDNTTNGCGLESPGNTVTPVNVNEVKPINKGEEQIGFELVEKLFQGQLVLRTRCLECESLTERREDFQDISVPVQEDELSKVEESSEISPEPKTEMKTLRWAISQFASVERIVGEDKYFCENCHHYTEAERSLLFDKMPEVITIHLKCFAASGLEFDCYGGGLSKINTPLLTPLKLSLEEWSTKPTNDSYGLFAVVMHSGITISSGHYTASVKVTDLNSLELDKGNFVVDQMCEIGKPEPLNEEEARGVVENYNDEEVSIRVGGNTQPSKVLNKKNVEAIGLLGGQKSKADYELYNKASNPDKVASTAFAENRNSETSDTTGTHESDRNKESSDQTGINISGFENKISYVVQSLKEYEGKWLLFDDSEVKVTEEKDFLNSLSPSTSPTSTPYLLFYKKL
Chain of Rap guanine nucleotide exchange factor 3 (Homo sapiens) (O95398 whole entry, looked up): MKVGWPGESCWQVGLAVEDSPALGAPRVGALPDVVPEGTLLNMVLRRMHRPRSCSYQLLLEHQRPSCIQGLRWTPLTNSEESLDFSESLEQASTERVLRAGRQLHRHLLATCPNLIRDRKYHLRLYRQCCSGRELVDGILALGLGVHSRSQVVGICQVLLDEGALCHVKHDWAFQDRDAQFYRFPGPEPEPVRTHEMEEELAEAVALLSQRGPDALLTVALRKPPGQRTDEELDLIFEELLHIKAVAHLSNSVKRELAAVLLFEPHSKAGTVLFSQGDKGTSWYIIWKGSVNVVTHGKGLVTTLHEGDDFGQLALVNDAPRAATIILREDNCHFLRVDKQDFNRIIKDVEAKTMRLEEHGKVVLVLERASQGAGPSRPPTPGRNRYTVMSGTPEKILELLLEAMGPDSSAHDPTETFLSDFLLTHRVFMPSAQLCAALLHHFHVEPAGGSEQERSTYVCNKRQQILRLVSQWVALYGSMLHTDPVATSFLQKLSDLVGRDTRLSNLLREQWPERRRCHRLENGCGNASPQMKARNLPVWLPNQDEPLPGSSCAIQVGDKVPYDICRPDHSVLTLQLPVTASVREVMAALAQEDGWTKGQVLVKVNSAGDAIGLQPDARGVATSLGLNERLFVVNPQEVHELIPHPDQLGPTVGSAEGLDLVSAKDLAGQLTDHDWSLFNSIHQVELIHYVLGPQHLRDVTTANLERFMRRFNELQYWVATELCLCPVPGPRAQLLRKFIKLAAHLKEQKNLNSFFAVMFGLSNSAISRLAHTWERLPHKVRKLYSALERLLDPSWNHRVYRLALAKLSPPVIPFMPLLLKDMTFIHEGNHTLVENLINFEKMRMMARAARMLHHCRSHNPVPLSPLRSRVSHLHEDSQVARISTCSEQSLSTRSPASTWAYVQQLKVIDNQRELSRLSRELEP
Chain of 3',5'-cyclic-AMP phosphodiesterase 4B (Homo sapiens) (Q07343 whole entry, looked up): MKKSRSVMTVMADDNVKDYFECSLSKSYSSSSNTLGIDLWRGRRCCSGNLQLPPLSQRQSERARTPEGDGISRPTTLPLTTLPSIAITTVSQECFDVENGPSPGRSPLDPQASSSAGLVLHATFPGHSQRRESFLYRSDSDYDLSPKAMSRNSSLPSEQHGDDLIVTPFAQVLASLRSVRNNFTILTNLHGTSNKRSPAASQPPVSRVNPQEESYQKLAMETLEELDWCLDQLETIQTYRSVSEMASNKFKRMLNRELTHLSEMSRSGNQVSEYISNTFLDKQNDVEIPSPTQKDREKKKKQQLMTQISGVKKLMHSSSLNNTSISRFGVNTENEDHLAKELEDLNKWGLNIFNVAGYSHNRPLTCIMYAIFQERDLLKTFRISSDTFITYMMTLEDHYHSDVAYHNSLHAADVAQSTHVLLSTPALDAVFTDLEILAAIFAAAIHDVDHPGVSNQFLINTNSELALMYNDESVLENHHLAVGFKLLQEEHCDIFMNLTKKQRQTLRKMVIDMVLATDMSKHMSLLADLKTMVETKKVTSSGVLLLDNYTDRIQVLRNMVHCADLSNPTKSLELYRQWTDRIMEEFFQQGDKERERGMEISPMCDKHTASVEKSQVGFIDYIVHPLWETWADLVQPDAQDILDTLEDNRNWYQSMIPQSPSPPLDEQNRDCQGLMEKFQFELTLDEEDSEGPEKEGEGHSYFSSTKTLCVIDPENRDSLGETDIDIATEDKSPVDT

On to `CC1O[C@@H](O[C@@H]2C(O)C[C@H](O[C@@H]3C(O)C[C@@H](OC4CC[C@@]5(C)C6CC(O)[C@@]7(C)C(C8=CC(=O)OC8)CC[C@@]7(O)C6CC[C@@H]5C4)OC3C)OC2C)CC(O)[C@H]1O` (some centres not stated), for which the Potency result (in experiment [1]; in experiment [5]; with Furin (Homo sapiens); in experiment [6]; in [7]) was “inactive” in each case. In addition, the call in experiment [2] and in [3] was inactive. Moreover, in experiment [4] (at 57.5 µM (top of the series)), the activity change, negative = inhibition is 7.91% (inactive). Besides, the results for the max response in experiment [4] (measured here: cell count channel max response) and in experiment [4] (measured here: lipid channel max response) were 11.2% and 22.9%, respectively. Moreover, the Potency in experiment [8] was 1.17 µM (active).
Turning to `O=C(Nc1ccc(Oc2ccccc2)cc1)O[C@@H]1CO[C@H]2[C@@H]1OC[C@@H]2NS(=O)(=O)c1ccc(Cl)cc1`, the Potency result (with Furin (Homo sapiens); in experiment [9]; in [10]) was “inactive” in each case.
Take `O=C(Nc1cccc2ccccc12)O[C@@H]1CO[C@H]2[C@@H]1OC[C@@H]2NS(=O)(=O)c1cccc2cccnc12`: the Potency entry (with Furin (Homo sapiens); in experiment [9]; in experiment [10]) was “inactive” in each case.
Regarding `NC(N)=Nc1ccc(O[C@H]2C[C@@H](Oc3ccc(N=C(N)N)cc3)[C@H](N=C(N)N)C[C@@H]2N=C(N)N)cc1`, the Potency with Furin (Homo sapiens) was 1.26 µM (active).
For `CC(C)(C)c1ccc(NC(=O)O[C@@H]2CO[C@H]3[C@@H]2OC[C@@H]3Nc2nccc(-c3ccc(-c4ccccc4)cc3)n2)cc1`, the Potency in the experiment with Furin (Homo sapiens) was 62.2 µM (active). Also, the Potency result in experiment [9] and in experiment [10] was “inactive” each time.
Take `Cc1c2ccccc2c(CSC(=N)N)c2ccccc12`: the Potency is 1.39 µM (active) in [11], > 46 µM (inactive) in [13], > 9.22 µM (inactive) in experiment [14] and 21.2 µM (active) in experiment [16]. Besides, the activity change, negative = inhibition in experiment [12] is -16.8% (inactive). For the same compound, the Potency entry (in experiment [15]; with Furin (Homo sapiens); in experiment [9]; in experiment [10]; in experiment [17]; in [7]) was “inactive” each time. In experiment [18], the Potency result was “inactive”.
For the compound `CC1(COc2ccc(C[C@H]3SC(=O)NC3=O)cc2)CCCCC1`, the Potency in experiment [13] was > 46 µM (inactive); in experiment [14], > 46 µM (inactive); in experiment [5], 79.4 µM (active); in experiment [9], 19.2 µM (active); in experiment [10] it was 21.5 µM (active); in experiment [16] it was 11.9 µM (active). The Potency is 4.4 µM (active) in experiment [17], 55.9 µM (active) in experiment [22] and 49.4 µM (active) in [25]. For the same compound, the Potency result (in experiment [19]; in experiment [15]; in [20]; in the experiment with Furin (Homo sapiens); in experiment [7]; in experiment [21]) was “inactive” throughout. In experiment [18], the Potency result was “inactive”. For the same compound, the compound was called inactive in experiment [23] and in [24].
As to `O=C(OCc1cc(=O)n2c3c(sc2n1)CCCC3)c1cccc(NC(=O)c2ccccc2F)c1`, in the experiment with Furin (Homo sapiens), the Potency was 59.1 µM (active).
